# Data: PubChem BioAssay (Tox21)
# Values joined by “and” are separate entries in the source; they are usually repeats but may differ in a detail not shown here. Equal entries are not always repeated. Inconclusive results are not listed. The source holds several records for some structures; these can differ, active in one and inactive in another. Active and inactive are the calls of the source. The call rests on the fitted dose curve; in most records, active means well fitted inhibition curve with a large enough effect in the signal ratio in the repeat runs (not every such curve was filed as active); inconclusive means weak or mixed curves, or effect the other way; inactive means no such curve, though single readings can be large or run the other way; the % refers to the signal ratio.
# Target: Glucocorticoid receptor (Homo sapiens) (UniProt P04150)
# Assay: qHTS assay to identify small molecule antagonists of the glucocorticoid receptor (GR) signaling pathway (AID 720692)
# Conditions: GR-bla HeLa, beta-lactamase FRET ratio, dexamethasone-stimulated, 18 h; series mostly up to 58.5 µM; activity change, negative = inhibition: at the top concentration
# From the text: U.S. Tox21 Program National Center for Advancing Translational Sciences [NCATS] NIH Chemical Genomics Center [NCGC] U.S. Environmental Protection Agency [EPA] National Institutes of Environmental Health Sciences [NIEHS] National Toxicology Program [NTP] U.S. Food and Drug Administration [FDA] Tox21 Assay Overview: The Glucocorticoid receptor (GR) is one of the members of the nuclear receptor family of ligand-dependent transcription factors. GR plays a critical role in carbohydrate, protein and lipid metabolisms and programmed cell death. CellSensor GR-bla HeLa cell line (Invitrogen) contains a beta-lactamase reporter gene under the control of the glucocorticoid response element stably integrated into HeLa cells, a cervical cancer cell line that expresses glucocorticoid receptor. The activation of the reporter gene under culture conditions can be detected by fluorescence intensity. This cell line has been used to screen the Tox21 10K compound library and to identify the compounds that inhibit the GR signaling.
# Tox21 Assay Protocol Summary: The GR-bla HeLa cells were dispensed at 1500 cells/5 ul/well in 1536-well black wall/clear bottom plates using a Multidrop Combi (ThermoFisher Scientific, Waltham, MA) dispenser. After the assay plates were incubated at a 37 C/5% CO2 incubator for 4 hours, 23 nL of compounds dissolved in DMSO, positive controls or DMSO only was transferred to the assay plate by a pintool station (Kalypsys, San Diego, CA), followed by addition of 1 uL of dexamethasone (5 nM, final concentration in the well). The plates were incubated at 37 C for 18 hours. After 1 uL of LiveBLAzerTM B/G FRET substrate was added using a Flying Reagent Dispenser (Aurora Discovery, San Diego, CA), the plates were incubated at room temperature for 2 hours, and fluorescence intensity was measured by an Envision plate reader (PerkinElmer, Shelton, CT).
# On the % scale 0 is the no-effect control and ±100 the full control effect; potency means the concentration at half of the fitted maximal effect.
# Glucocorticoid receptor (Homo sapiens), sequence (P04150 whole entry, looked up): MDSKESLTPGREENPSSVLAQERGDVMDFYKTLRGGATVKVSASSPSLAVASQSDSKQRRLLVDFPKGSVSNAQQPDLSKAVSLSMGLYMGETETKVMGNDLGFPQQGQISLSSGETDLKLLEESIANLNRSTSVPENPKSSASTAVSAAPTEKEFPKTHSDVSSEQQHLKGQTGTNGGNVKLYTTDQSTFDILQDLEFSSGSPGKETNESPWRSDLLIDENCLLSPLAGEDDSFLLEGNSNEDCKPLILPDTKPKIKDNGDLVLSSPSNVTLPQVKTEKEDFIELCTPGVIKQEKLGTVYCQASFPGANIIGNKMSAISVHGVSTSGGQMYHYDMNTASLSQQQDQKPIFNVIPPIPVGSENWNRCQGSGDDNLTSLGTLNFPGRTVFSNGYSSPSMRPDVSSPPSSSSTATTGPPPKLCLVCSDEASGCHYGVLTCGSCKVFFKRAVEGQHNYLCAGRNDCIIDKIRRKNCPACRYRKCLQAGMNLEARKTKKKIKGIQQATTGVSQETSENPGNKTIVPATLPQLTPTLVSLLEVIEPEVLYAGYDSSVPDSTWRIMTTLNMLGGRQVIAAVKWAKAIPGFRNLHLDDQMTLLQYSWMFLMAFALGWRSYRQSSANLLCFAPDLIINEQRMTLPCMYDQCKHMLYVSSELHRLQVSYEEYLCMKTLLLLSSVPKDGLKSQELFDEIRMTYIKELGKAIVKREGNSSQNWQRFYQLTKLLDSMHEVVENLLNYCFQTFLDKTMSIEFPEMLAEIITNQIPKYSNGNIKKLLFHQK
SMILES,Potency,"activity change, negative = inhibition"
C=Cc1ccc(S(=O)(=O)O)cc1,inactive and 19.5 µM (active),–
C1COC1,–,-11.2% (inactive)
CCCCC(CC)COP(=O)(O)O (stereo not given),49.8 µM (active),–
CCCCCCC(C)(C)C(=O)O,–,-8.44% (inactive)
Cc1cccc(O)c1N,–,-21.2% [at 78.9 µM] (inactive)
CCN(CC)CCNC(=O)COc1ccc(OC)cc1,–,-5.1% (inactive)
O=C(CCCN1CC=C(n2c(=O)[nH]c3ccccc32)CC1)c1ccc(F)cc1,–,8.28% (inactive)
CN1C[C@H](C(=O)N[C@]2(C)O[C@@]3(O)[C@@H]4CCCN4C(=O)[C@H](Cc4ccccc4)N3C2=O)C[C@@H]2c3cccc4[nH]cc(c34)C[C@H]21,–,1.37% (inactive)
CN1CCCN=C1COC(=O)C(O)(c1ccccc1)C1CCCCC1 (stereo not given),–,-4.66% (inactive)
COC(=O)C1=C(C)NC(C)=C(C(=O)O[C@@H]2CCCN(Cc3ccccc3)C2)[C@@H]1c1cccc([N+](=O)[O-])c1,10.7 µM (active),–
C=C1c2cccc(O)c2C(O)=C2C(=O)[C@]3(O)C(O)=C(C(N)=O)C(=O)[C@@H](N(C)C)[C@@H]3[C@@H](O)[C@H]12,–,3.77% [at 27 µM] (inactive)
C[C@@]12CCC[C@H]1[C@@H]1CC[C@H]3C[C@@H](O)CC[C@]3(C)[C@H]1CC2,–,-2.2% (inactive)
COc1ccccc1NC(=O)c1cc2ccccc2cc1O,38.9 µM (active),–
CC1CC(C)C(=O)C1=O (stereo not given),–,9.22% (inactive)
CCCCCCCCCCCCCCN(CCO)CCO,19.5 µM (active),–
CCC(C)(C)OC,–,-0.535% (inactive)
N#CCCN(CCO)CCO,–,5.76% (inactive)
CCOc1cccc(-n2cc(C(=O)N3CCN(c4cc(C(=O)O)c5ccccc5c4)CC3)nc2-c2ccc(C)cc2)c1,14.8 µM (active),–
CC(C)(O)c1ccc(CNC(=O)c2cccnc2Oc2ccc3nonc3c2)cc1,–,-0.801% (inactive)
CCC1NC(=O)c2cc(S(N)(=O)=O)c(Cl)cc2N1 (stereo not given),–,-1.42% [at 27 µM] (inactive)

SMILES,Potency,"activity change, negative = inhibition"
Cc1cc(C)cc(N)c1,–,-11% [at 78.9 µM] (inactive)
C=CC(C)(CCC=C(C)C)OC(=O)CC(C)C (stereo not given),–,1.62% (inactive)
CN(C(=O)CN(CCO)CC(=O)N(C)C(C)(C)Cc1ccccc1)C(C)(C)Cc1ccccc1,–,10.8% [at 27 µM] (inactive)
c1csc(SSc2cccs2)c1,–,-3.03% (inactive)
C=CC(=O)[O-].C=CC(=O)[O-].[Zn+2],–,3.23% (inactive)
C=C/C(C)=C/C/C=C(\C)CCC=C(C)C,38.9 µM (active),–
CCOC(=O)c1ccccc1C(=C1C=C(Br)C(=O)C(Br)=C1)c1cc(Br)c(O)c(Br)c1,4.61 µM (active),–
CCC(=O)OC,–,-3.38% [at 78.9 µM] (inactive)
CCCCCC[C@@H](O)C/C=C\CCCCCCCC(=O)O,inactive,–
O=C(OC(=O)c1ccccc1)c1ccccc1,–,-1.44% [at 78.9 µM] (inactive)
O=C(O)CCC(=O)C(=O)O,inactive,–
O=C(O)c1cccc(-c2noc(-c3ccccc3F)n2)c1,–,6.95% (inactive)
CCc1ccccc1,–,3.71% [at 78.9 µM] (inactive)
O=C(O)C[C@H](NC(=O)OCc1ccccc1)C(=O)O,–,17.8% (inactive)
CCOC(=O)/C=C/C(=O)OCC,–,-4.87% (inactive)
NCCNCCO,–,2.14% [at 78.9 µM] (inactive)
O=c1cc(-c2ccccc2)oc2cc(O)cc(O)c12,19.5 µM (active),–
O[C@@H]1CO[C@H]2[C@@H]1OC[C@@H]2O,–,2.21% (inactive)
CN1CC(=O)N2[C@H](c3ccc4c(c3)OCO4)c3[nH]c4ccccc4c3C[C@@H]2C1=O,–,-14.2% (inactive)
O=C1c2ccccc2C(=O)C1c1nc2ccccc2c(Br)c1O,–,-12.8% (inactive)
